The whole screen tested about 300,000 compounds, of which about 3,700 (1.2%) were called active. A call without a number means that no potency is given here. Not shown: some 20% with an inconclusive outcome. Calls come from the whole dose curve; tested in HEK293 cells. This excerpt belongs to a sample that is enriched for actives.
Potency is the fitted concentration of half-maximal effect.

The test can be described thus: qHTS for Inhibitors of binding or entry into cells for Lassa Virus. Note: nearly all actives have a fitted effect of over 50% in size. The following applies: Lassa virus pseudotype entry inhibition, cell reporter; series mostly up to 37.9 µM.
Regarding `COc1cc2cc(C(=O)N/N=C/c3cccc(OC)c3OC)[nH]c2cc1OC`, the Potency result is “inactive”.

Turning to `COc1cccc(/C=N/NC(=O)c2[nH]nc3c2CCc2ccccc2-3)c1O`, the Potency is 12.6 µM (active).

With `COC(=O)c1ccc(C(=O)OC)c(NC(=S)N2CCN(c3ccc(F)cc3)CC2)c1`, the Potency result is “inactive”.

On to `CCN(CC)CCN(C(=O)c1ccc(S(=O)(=O)N2CCOCC2)cc1)c1nc2cc3c(cc2s1)OCCO3`, for which the Potency result is “inactive”.

Consider `Cc1ccc(NC(=O)CSc2nn3c(=O)c(C)nnc3s2)cc1Cl`, for which the Potency result was “inactive”.

As for `CCOC(=O)CSc1nc2sc3c(c2c(=O)[nH]1)CC(C)(C)OC3`, the Potency entry was “inactive”.

Regarding `O=C(Nc1nc2ccc([N+](=O)[O-])cc2s1)c1ccc(S(=O)(=O)N2CCCc3ccccc32)cc1`, the Potency was 12.6 µM (active).

As for `Cc1ccc(NC(=O)c2ccc3[nH]c(C)cc(=O)c3c2)c(C)c1`, the Potency result was “inactive”.

Turning to `CN(C)S(=O)(=O)c1cccc(NC(=O)Cc2ccsc2)c1`, the Potency is 2.82 µM (active).

As for `COc1ccc(OCCNC(=O)c2cc(C3CC3)nc3c2cnn3C(C)C)cc1`, the Potency entry was “inactive”.

Turning to `CC1CCC2CCCCC2N1C(=O)c1cc([N+](=O)[O-])cc([N+](=O)[O-])c1` (stereo unspecified), the Potency entry was “inactive”.

In the case of `Cc1ccc(NC(=S)NC(=O)c2ccc(-c3ccccc3)cc2)cc1`, the Potency entry was “inactive”.

Turning to `CC(C)(C)c1nnc2sc(SCC(O)=C(C#N)c3nc4ccccc4[nH]3)nn2c1=O`, the Potency result is “inactive”.

On to `CC(=O)OC1C2(CC3N4C(=O)C5(CO)SSC4(CC31O)C(=O)N5C)OC(C)C(C)(C)C2=O` (stereo unspecified), for which the Potency was 1.58 µM (active).

With `O=C(NC1CC1)c1ccc(-c2ccccc2)cc1`, the Potency entry was “inactive”.

Regarding `O=C(NC(Nc1nc2ccc([N+](=O)[O-])cc2s1)(C(F)(F)F)C(F)(F)F)c1ccccc1`, the Potency was 0.92 µM (active).

As to `NC(CSC1(c2ccccc2)c2ccccc2-c2ccccc21)C(=O)O` (stereo unspecified), the Potency result is “inactive”.

Turning to `COc1ccccc1C(=O)Nc1ccccc1C(=O)Nc1ccccc1`, the Potency entry is “inactive”.

For `O=C(Nc1ccccc1Cl)c1ccc2nsnc2c1`, the Potency result was “inactive”.

`Cc1[nH]c2ccccc2c1C(=O)C(C)Sc1nnc(C2CC2)o1` (stereo unspecified): the Potency entry is “inactive”.

Regarding `O=C1CCN(C(=S)NCCc2ccccc2)CC1`, the Potency result is “inactive”.

For `O=c1[nH]c(CCl)nc2cc(-c3ccc(Cl)cc3)sc12`, the Potency is 10 µM (active).

For the compound `CCNC(=O)CCc1nc(-c2ccc(C)cc2)no1`, the Potency result is “inactive”.

In the case of `COCC(C)n1c(SCC(=O)NC2CCCCC2C)nc2ccccc2c1=O` (stereo unspecified), the Potency entry was “inactive”.

Regarding `COc1ccccc1C(=O)Nc1ccc(Nc2ccccc2)cc1`, the Potency result was “inactive”.

Take `Cc1cccc(N(C(=O)Cc2cccs2)C(C(=O)NCc2ccco2)c2ccncc2)c1` (stereo unspecified): the Potency entry was “inactive”.

For the compound `Cc1ccc(S(=O)(=O)Nc2ccc(F)c(S(=O)(=O)N3CCOCC3)c2)cc1`, the Potency result was “inactive”.

On to `COc1ccc(Cn2c(C(=O)O)c(CNCCc3cccs3)c3ccc(OC)cc32)cc1`, for which the Potency result is “inactive”.

On to `Cc1ccc(OCC(=O)N/N=C/c2ccncc2)cc1`, for which the Potency entry is “inactive”.

On to `O=C(Nc1nncs1)c1ccccc1NS(=O)(=O)c1cccs1`, for which the Potency entry is “inactive”.

For the compound `COc1ccccc1N1CCN(c2nc(C)cc(=O)[nH]2)CC1`, the Potency entry was “inactive”.

As to `CCOc1ccccc1/C=N/Nc1nc2ccccc2o1`, the Potency entry is “inactive”.

For `O=C(CN1CCC(NC(=O)Nc2ccccc2)CC1)Nc1cccc([N+](=O)[O-])c1`, the Potency result was “inactive”.

As for `COc1ccccc1C(=O)NC(CCSC)C(=O)N1CCN(C/C=C/c2ccccc2)CC1` (stereo unspecified), the Potency entry was “inactive”.

Consider `CSCCC(NS(=O)(=O)c1ccc(C)cc1)C(=O)N(C)CC(=O)Nc1ccccc1Br` (stereo unspecified), for which the Potency result was “inactive”.

With `O=C(CSc1nnc(-c2ccncc2)o1)Nc1cccc(Cl)c1`, the Potency entry is “inactive”.

In the case of `COC(=O)CN(C(=S)Nc1ccc(Cl)cc1)C1CC(=O)N(c2ccc(OC)cc2)C1=O` (stereo unspecified), the Potency result is “inactive”.

Regarding `CC(=O)OC1CCC2(C)C(=CCC3C4CC(=O)N(O)C(=O)C4(C)CCC32)C1` (stereo unspecified), the Potency entry was “inactive”.

`Cc1ccc(CSCC(=O)N(C)CC(=O)Nc2ccc(C)cc2)cc1`: the Potency entry was “inactive”.

In the case of `C=CCN(CC=C)S(=O)(=O)c1ccc(C(=O)Nc2sc3c(c2C(N)=O)CCCCC3)cc1`, the Potency entry is “inactive”.

Consider `COc1c(Cl)cc(Cl)cc1C(=O)Nc1cccc2cccnc12`, for which the Potency entry is “inactive”.

In the case of `O=C(Nc1ccc(N2CCOCC2)cc1)c1ccc2c(c1)OCO2`, the Potency entry was “inactive”.

Consider `Cc1ccc(-n2c(/C=C/c3cccc(C(F)(F)F)c3)nc3ccccc3c2=O)cc1`, for which the Potency result was “inactive”.

Regarding `Fc1ccccc1OCCCCn1cncn1`, the Potency result was “inactive”.

With `O=C(c1ccccc1)N1CCN(C(=O)c2cc3nc(-c4ccccc4)cc(C(F)(F)F)n3n2)CC1`, the Potency is 11.2 µM (active).

With `O=c1[nH]c(N2CCN(Cc3ccc4c(c3)OCO4)CC2)nc2c1CCCC2`, the Potency result is “inactive”.

With `Cc1ccc2c(=O)cc(C(=O)Nc3sc4c(c3C(=O)NCc3cccnc3)CCCC4)oc2c1`, the Potency entry is “inactive”.

For the compound `O=C(c1ccccc1Oc1ccccc1)N1CCN(c2ccc(F)cc2)CC1`, the Potency result was “inactive”.

Turning to `Fc1ccc(-n2ncc3c(Nc4ccc(Oc5ccccc5)cc4)ncnc32)cc1`, the Potency result is “inactive”.

Consider `OC1CCCN(c2ncnc3c2nnn3Cc2c(F)cccc2Cl)C1` (stereo unspecified), for which the Potency is 6.31 µM (active).

`COCCN(C(=O)C(C)N1C(=O)c2ccccc2C1=O)c1c(N)n(CC(C)C)c(=O)[nH]c1=O` (stereo unspecified): the Potency entry was “inactive”.

As for `COc1ccc(CCNC(=S)N2CCN(S(=O)(=O)c3ccc(Cl)cc3)CC2)cc1`, the Potency entry is “inactive”.

As to `COC(=O)c1ccc(OC(=O)c2cnccn2)cc1`, the Potency entry is “inactive”.

As to `C=CCn1c(=N)n(CC(O)COc2ccc(OC)cc2)c2ccccc21` (stereo unspecified), the Potency entry was “inactive”.

In the case of `CN(c1ccccc1)S(=O)(=O)c1cccc(C(=O)NNC(=O)c2ccncc2)c1`, the Potency entry was “inactive”.

As to `COc1cccc(C(=O)OCc2cc(=O)oc3c(C)c(C)ccc23)c1OC`, the Potency entry is “inactive”.

In the case of `Cc1ccc(Nc2nc(CSc3nnc(-c4ccncc4)n3-c3ccccc3C)cs2)cc1`, the Potency is 8.91 µM (active).

As to `COc1ccc(/C=C(/NC(=O)c2ccco2)C(=O)Nc2ccc(C(C)=O)cc2)cc1`, the Potency result was “inactive”.

Take `COC(=O)c1cc(C(=O)OC)n2ccc3cc(OC)c(OC)cc3c12`: the Potency entry was “inactive”.

Consider `Cc1ccc(C(=O)NC2CCC2)cc1-c1ccc(C(=O)NCC2CC2)cc1`, for which the Potency was 11.2 µM (active).

`O=C(CCC(=O)c1cccs1)NCc1ccccc1`: the Potency entry is “inactive”.

Turning to `Cc1c(NC(=O)C(C)OC(=O)c2c3c(nc4ccccc24)CCC(C)C3)c(=O)n(-c2ccccc2)n1C` (stereo unspecified), the Potency result is “inactive”.

For `Cc1ccc(S(=O)(=O)N2CCCCC2)cc1C(=O)N(C)CC(=O)Nc1cccc(F)c1`, the Potency result is “inactive”.

Consider `COc1ccc(C)cc1Nc1nc(C)nc2c1oc1ccccc12`, for which the Potency result was “inactive”.

Regarding `Cc1ccc(S(=O)(=O)c2nc(-c3cccs3)oc2NCc2cccnc2)cc1`, the Potency entry is “inactive”.

As for `COC(=O)Nc1nc2ccc(Oc3ccc(NC(=O)Nc4cccc(Cl)c4)cc3)cc2[nH]1`, the Potency was 6.28 µM (active).

Turning to `CCc1ccc(NS(=O)(=O)c2ccc3[nH]cc(C(=O)NCCc4cccc(C)c4)c(=O)c3c2)cc1`, the Potency entry was “inactive”.

In the case of `CCN(C(=O)COC(=O)c1ccccc1O)c1cccc2ccccc12`, the Potency result is “inactive”.

As for `COc1ccc(-c2nc3sc(CCNC(=O)C(C)(C)C)c(C)n3n2)cc1`, the Potency entry is “inactive”.

On to `CCC/C=C(\CCC)C(NC(=O)Cc1ccccc1)c1ccc(C(=O)OC)cc1` (stereo unspecified), for which the Potency was 6.51 µM (active).

For `CC(Nc1ccc([N+](=O)[O-])cc1[N+](=O)[O-])c1ccccc1` (stereo unspecified), the Potency entry was “inactive”.

On to `CC(C)(C)C(=O)COC(=O)c1cc(S(=O)(=O)N2CCCCC2)ccc1N1CCOCC1`, for which the Potency result is “inactive”.

Consider `Cc1ccc(-c2nn(-c3ccc(F)cc3)cc2C(=O)NCC(c2cccs2)N2CCOCC2)cc1` (stereo unspecified), for which the Potency entry was “inactive”.

As to `COc1cc(Nc2nccc(-c3cnn4ncccc34)n2)cc(OC)c1`, the Potency is 2.5 µM (active).

`O=C(O)C1C2C=CC(O2)C1C(=O)Nc1ccccn1` (stereo unspecified): the Potency result is “inactive”.

Take `O=C(Nc1c(Br)cc2c(c1Br)Cc1ccccc1-2)C(F)(F)F`: the Potency result is “inactive”.

Regarding `CCOc1ccc(C(=O)CCC(=O)Nc2ccncc2)cc1`, the Potency entry is “inactive”.

Regarding `O=C(COc1ccc2oc3c(c2c1)CCCC3)Nc1ccccn1`, the Potency result is “inactive”.

With `O=C(CC(=O)c1cccnc1)c1ccccc1`, the Potency result is “inactive”.

Regarding `Cc1noc(NS(=O)(=O)c2ccc(N/C=C/C(=O)c3ccccc3)cc2)c1C`, the Potency entry is “inactive”.

Consider `CC(C)c1ccc(C=NNc2ccc([N+](=O)[O-])cn2)cc1`, for which the Potency entry was “inactive”.

As to `CCn1c(/C=C/c2ccc([N+](=O)[O-])o2)nc2ccccc2c1=O`, the Potency was 3.66 µM (active).

On to `COC(=O)c1ccc(C(=O)OC)c(NC(=S)N2CCCCC2)c1`, for which the Potency entry is “inactive”.

With `CC(C)OCCCNC(=O)CN1C(=O)/C(=C/c2ccccc2F)Oc2ccccc21`, the Potency result is “inactive”.

With `O=C(COC(=O)c1n[nH]c2ccccc12)Nc1ccccc1Br`, the Potency entry is “inactive”.

Consider `COc1cccc(CNC(=O)c2ccc3c(c2)sc2nc(-c4cccc(OC)c4)cn23)c1`, for which the Potency entry was “inactive”.

On to `O=C(Oc1cccc(N2C(=O)C3C4c5ccccc5C(c5ccccc54)C3C2=O)c1)c1ccco1` (stereo unspecified), for which the Potency is 8.91 µM (active).

Consider `COC(=O)c1ccccc1NC(=O)C(Cc1ccccc1)N1Cc2ccccc2C1=O` (stereo unspecified), for which the Potency result is “inactive”.

Turning to `O=[N+]([O-])c1ccc(C=Nc2ccc(Cl)cc2Cl)s1`, the Potency is 16.4 µM (active).

`CC/C(=C(/c1ccccc1)c1ccc(OCC[N+](C)(C)C)cc1)c1ccccc1`: the Potency entry was “inactive”.

On to `CCCCC(CCC(=O)Nc1ccc(C(=O)OCC)cc1)C(=O)O` (stereo unspecified), for which the Potency entry was “inactive”.

On to `CC(=O)Nc1ccc(NC(=O)CS(=O)(=O)c2cn(CC(=O)N3CCCCC3)c3ccccc23)cc1`, for which the Potency result was “inactive”.

Take `Cc1cc(=O)[nH]c(N/N=C/c2c(C)nn(-c3ccccc3Cl)c2Cl)n1`: the Potency was 11.2 µM (active).

Regarding `CCC1(C)Cc2c(sc3nc(SC)[nH]c(=O)c23)CO1` (stereo unspecified), the Potency entry was “inactive”.

With `Cc1cc2occ(CC(=O)NNC(=O)c3ccccc3F)c2cc1C`, the Potency result was “inactive”.

In the case of `CN1C(c2ccc(F)cc2)=CS/C1=C(/C#N)c1nnc2n1-c1ccccc1SC2`, the Potency entry was “inactive”.

In the case of `Cc1ccc(N(CC(=O)NC2CCCCC2)C(=O)CCCC(=O)Nc2ccccn2)c(C)c1`, the Potency entry was “inactive”.

As to `Cc1ccc(-c2nnc(-c3ccc(NC(=O)c4cccs4)cc3)o2)cc1`, the Potency is 7.3 µM (active).

As for `Cc1noc(COc2ccccc2OCC(O)CNC(C)(C)C)n1` (stereo unspecified), the Potency result was “inactive”.

In the case of `COc1cccc2c1C(=O)c1c(O)c3c(c(O)c1C2=O)CC(O)(C(C)=NNC(=O)c1ccc(Cl)c(Cl)c1)CC3OC1CC(N)C(O)C(C)O1` (stereo unspecified), the Potency is 0.398 µM (active).

For `CCOc1cc2ccccc2cc1C(=O)Nc1ccccn1`, the Potency result is “inactive”.

The values are drawn from PubChem BioAssay AID540256 (National Center for Advancing Translational Sciences (NCATS), 2011).
